For test [1], the system named is DLD1. As to the kind of experiment: cell viability (CellTiter-Glo) relative to plate median (fraction of plate median); higher = more viable cells. The note with it: 5 µM; treatment time 24 h; reporter: 7TFP. In outline: (§1)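 Colorectal cancer cell lines stably carrying lentiviral TCF/Wnt firefly luciferase reporters (7TFP or TCF4/Wnt) were plated in 384-well plates and, 24 h later, given library compounds at a final 5 µM for 24 h. Firefly luciferase or CellTiterGlo luminescence was read on parallel plates with a Tecan F500 reader. Each well's signal was normalised to the plate median in webcellHTS2 (additive, without log transformation). Values are the mean of two independent replicates.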

A further test relates to HCT116. Described as above. The note with it: 5 µM; treatment time 24 h; reporter: TCF4/Wnt. In outline:
as §1

The test system of test [2] is SW480. Described as above. Particulars: 5 µM; treatment time 24 h; reporter: 7TFP. In outline:
as §1

In test [3] the test system is DLD1. As to the kind of experiment: TCF/Wnt firefly luciferase reporter signal relative to plate median (fraction of plate median); higher = higher Wnt reporter signal. The note with it: 5 µM; treatment time 24 h; reporter: 7TFP. In outline: as §1
Test [4] concerns SW480. Described as above. Particulars: 5 µM; treatment time 24 h; reporter: 7TFP. In outline: as §1

± gives the standard deviation of the averaged measurements.

As to `C[C@H]1O[C@H](O[C@H]2[C@H](O)[C@@H](O)[C@@H](O[C@H]3[C@H](O)[C@@H](O)C(O)O[C@@H]3CO)O[C@@H]2CO)[C@H](O)[C@@H](O)[C@@H]1N[C@H]1C=C(CO)[C@@H](O)[C@H](O)[C@H]1O` (stereo not given in full), the cell viability in the test with DLD1 [1] was 1.01 ± 0.034; with HCT116 it was 0.96 ± 0.057; in the test with SW480 [2], 0.988 ± 0.012. Further, the entries for the “TCF/Wnt firefly luciferase reporter signal” value with DLD1 [3] and in the test on SW480 [4] were 1.06 and 1.02 ± 0.014, respectively.
The matching figures for `CC[n+]1c(-c2ccccc2)c2cc(N)ccc2c2ccc(N)cc21`: 1.1 ± 0.014, 1.1 ± 0.057, 1.22, 0.96 ± 0.085 and 1.08 ± 0.12.
Regarding `CC(=O)Nc1c(I)cc(I)c(C(=O)O)c1I`, the cell viability in the test on DLD1 [1] came out at 1 ± 0.16; in the test with HCT116, 0.987 ± 0.014; with SW480 [2], 0.946 ± 0.055. Besides, the “TCF/Wnt firefly luciferase reporter signal” value in the test on DLD1 [3] was found to be 0.995 ± 0.092; with SW480 [4], 1.09 ± 0.099.
As for `OC[C@H]1O[C@H]([S-])[C@H](O)[C@@H](O)[C@@H]1O.[Au+]`, the values for the cell viability with DLD1 [1], in the test with HCT116 and in the test on SW480 [2] were 0.945 ± 0.21, 0.921 ± 0.019 and 1.11 ± 0.021, respectively. The “TCF/Wnt firefly luciferase reporter signal” value came out at 0.891 ± 0.12 with DLD1 [3] and 0.265 ± 0.088 in the test with SW480 [4].
The matching figures for `C[C@H]1C[C@H]2[C@@H]3CCC4=CC(=O)C=C[C@]4(C)[C@@]3(F)[C@@H](O)C[C@]2(C)[C@@]1(O)C(=O)CO`: 0.973 ± 0.0099, 1.03 ± 0.086, 1.01 ± 0.016, 0.938 ± 0.027 and 0.953 ± 0.0028.
As to `CCCCNc1cc(C(=O)O)cc(S(N)(=O)=O)c1Oc1ccccc1`, the cell viability in the test on DLD1 [1] is 1.015 ± 0.0071; with HCT116, 0.947 ± 0.022; with SW480 [2], 1.04 ± 0.035. Further, the “TCF/Wnt firefly luciferase reporter signal” value with DLD1 [3] was 1.03 ± 0.16; with SW480 [4], 1.06 ± 0.057.
On to `CS(=O)(=O)OCCCCOS(C)(=O)=O`, for which the figures for the cell viability with DLD1 [1], in the test with HCT116 and in the test with SW480 [2] were 1.12 ± 0.2, 1.06 ± 0.028 and 1.06 ± 0.05, respectively. Further, the “TCF/Wnt firefly luciferase reporter signal” value amounted to 0.9365 ± 0.005 in the test on DLD1 [3] and 0.984 ± 0.037 in the test on SW480 [4].
The matching figures for `COc1c(OC)c2occc2c2oc(=O)ccc12`: 1.004 ± 0.0085, 0.829 ± 0.16, 1.02 ± 0.077, 0.802 ± 0.21 and 0.948 ± 0.011.
`CCN1CCN(C(=O)N[C@@H](C(=O)N[C@@H]2C(=O)N3[C@@H]2SC(C)(C)[C@@H]3C(=O)O)c2ccccc2)C(=O)C1=O`: the cell viability in the test on DLD1 [1] was 0.994 ± 0.0085; in the test with HCT116, 0.993 ± 0.039; in the test on SW480 [2] it was 1.02 ± 0.039. For the same molecule, the results for the “TCF/Wnt firefly luciferase reporter signal” value with DLD1 [3] and in the test with SW480 [4] were 1.05 ± 0.014 and 1.03 ± 0.086, respectively.
The matching figures for `CNCCc1ccccn1`: 0.835 ± 0.059, 0.979 ± 0.086, 0.958 ± 0.027, 1.08 ± 0.21 and 1.1 ± 0.05.
With `CCCc1cc(C(N)=S)ccn1`, the cell viability stood at 0.972 ± 0.022 in the test on DLD1 [1], 1.05 ± 0.021 in the test with HCT116 and 0.976 ± 0.063 in the test with SW480 [2]. Moreover, the results for the “TCF/Wnt firefly luciferase reporter signal” value in the test on DLD1 [3] and with SW480 [4] were 1.015 ± 0.0071 and 1.04 ± 0.021, respectively.
Turning to `NC(=O)N(CCc1ccccc1)CCc1ccccc1` [N, N-Bis(2-phenylethyl)urea], the cell viability with DLD1 [1] stood at 1.08 ± 0.085; in the test with HCT116, 1.01 ± 0.014; with SW480 [2], 1.06 ± 0.021. In addition, the “TCF/Wnt firefly luciferase reporter signal” value with DLD1 [3] amounted to 1.03 ± 0.028; with SW480 [4], 0.946 ± 0.077.
In the case of `NCC(O)CC(=O)O` (stereo not given), the figures for the cell viability in the test on DLD1 [1], in the test on HCT116 and with SW480 [2] were 1.035 ± 0.0071, 1.04 ± 0.09 and 0.965 ± 0.028, respectively. Also, the entries for the “TCF/Wnt firefly luciferase reporter signal” value in the test on DLD1 [3] and in the test on SW480 [4] were 1.04 ± 0.035 and 1.07 ± 0.035, respectively.
Turning to `Cc1c(C)c2c(c(C)c1O)CCC(C)(CCCC(C)CCCC(C)CCCC(C)C)O2` (stereo not drawn) [alpha-TOCHOPHEROL], the values for the cell viability in the test with DLD1 [1], in the test with HCT116 and in the test with SW480 [2] were 0.963 ± 0.012, 0.97 ± 0.085 and 1.01 ± 0.017, respectively. Further, the “TCF/Wnt firefly luciferase reporter signal” value in the test with DLD1 [3] is 1.07 ± 0.014; in the test with SW480 [4] it was 1.01 ± 0.16.
The matching figures for `CO/N=C1\C[C@]2(C[C@@H]3C[C@@H](C/C=C(\C)C[C@@H](C)/C=C/C=C4\CO[C@@H]5[C@H](O)C(C)=C[C@@H](C(=O)O3)[C@]45O)O2)O[C@H](/C(C)=C/C(C)C)[C@H]1C`: 0.891 ± 0.0092, 0.921 ± 0.019, 0.896 ± 0.042, 0.939 ± 0.24 and 0.932 ± 0.11.
As for `O=C1CC(c2ccc(O)c(O)c2)Oc2cc(O)cc(O)c21` (stereo not given), the cell viability was 1.04 ± 0.14 in the test with DLD1 [1], 1.08 ± 0.057 in the test on HCT116 and 0.973 ± 0.095 in the test with SW480 [2]. Further, the “TCF/Wnt firefly luciferase reporter signal” value with DLD1 [3] stood at 0.912 ± 0.011; in the test on SW480 [4] it was 0.862 ± 0.0014.
For `O=C(O)/C=C/c1ccc(O)c(O)c1`, the cell viability is 0.941 ± 0.046 in the test on DLD1 [1], 1.05 ± 0.05 with HCT116 and 1.03 ± 0.081 in the test with SW480 [2]. Also, the entries for the “TCF/Wnt firefly luciferase reporter signal” value with DLD1 [3] and with SW480 [4] were 0.983 ± 0.14 and 1.03 ± 0.035, respectively.
For the molecule `CC(=O)O[C@H]1C[C@@H](OC(C)=O)C(C)(C)C2CC(=O)[C@]3(C)C(CC[C@@]4(C)[C@H](C(=O)O)OC(=O)C5OC543)[C@]21C` (stereo not given in full), the results for the cell viability in the test with DLD1 [1], with HCT116 and with SW480 [2] were 0.985 ± 0.093, 0.922 ± 0.028 and 1.01 ± 0.032, respectively. The “TCF/Wnt firefly luciferase reporter signal” value with DLD1 [3] was determined as 0.826 ± 0.027; in the test on SW480 [4] it was 0.95 ± 0.21.
The matching figures for `C=CC(C)(O)CCC1C(=C)CC(O)C2C(C)(C)CCCC12C` (stereo not given): 0.995 ± 0.0071, 0.865 ± 0.1, 0.996 ± 0.0057, 0.922 ± 0.15 and 0.927 ± 0.1.
The matching figures for `CN(C)[C@@H]1C(O)=C(C(N)=O)C(=O)[C@@]2(O)C(O)=C3C(=O)c4c(O)cccc4[C@@](C)(O)[C@H]3[C@H](O)[C@@H]12`: 1.02 ± 0.17, 1.07 ± 0.071, 1.01 ± 0.021, 0.901 ± 0.18 and 1 ± 0.071.
As to `O=C(O[C@@H]1Cc2c(O)cc(O)cc2O[C@@H]1c1cc(O)c(O)c(O)c1)c1cc(O)c(O)c(O)c1`, the cell viability in the test on DLD1 [1] is 1.03 ± 0.035; in the test on HCT116, 1.01 ± 0.048; in the test on SW480 [2], 1.08 ± 0.014. Moreover, the “TCF/Wnt firefly luciferase reporter signal” value was determined as 0.974 ± 0.037 in the test on DLD1 [3] and 0.916 ± 0.014 in the test on SW480 [4].
The matching figures for `N=C(N)NCCN1CCCCCCC1`: 1.03 ± 0.035, 1.04 ± 0.11, 1.04 ± 0.05, 0.983 ± 0.081 and 1.115 ± 0.0071.
Take `CCC(=O)OC1[C@@H]2CC3=C4CC(=O)O[C@@H](c5ccoc5)[C@]4(C)CCC3[C@@](C)(C2=O)[C@@H](CC(=O)OC)C1(C)C` (stereo not given in full): the cell viability was 0.932 ± 0.087 with DLD1 [1], 1.03 ± 0.046 in the test on HCT116 and 1 ± 0.027 in the test on SW480 [2]. In addition, the “TCF/Wnt firefly luciferase reporter signal” value with DLD1 [3] came out at 0.969 ± 0.012; with SW480 [4], 0.979 ± 0.19.
As for `COC(=O)c1cc(O)c(=O)c2c(O)c(O)ccc2c1`, the cell viability worked out at 0.982 ± 0.096 with DLD1 [1], 0.8955 ± 0.0021 with HCT116 and 0.997 ± 0.033 in the test on SW480 [2]. Besides, the “TCF/Wnt firefly luciferase reporter signal” value with DLD1 [3] is 0.785 ± 0.037; in the test on SW480 [4] it was 0.951 ± 0.11.
Turning to `CS(=O)(=O)c1ccc([C@@H](O)[C@@H](CO)NC(=O)C(Cl)Cl)cc1`, the cell viability with DLD1 [1] turned out to be 0.914 ± 0.055; in the test on HCT116, 0.958 ± 0.06; with SW480 [2], 0.925 ± 0.014. In addition, the results for the “TCF/Wnt firefly luciferase reporter signal” value with DLD1 [3] and in the test on SW480 [4] were 0.982 ± 0.018 and 0.814 ± 0.058, respectively.
The matching figures for `O=C1[C@@H]2CCCN2C(=O)[C@@H]2CCCN12` [Cyclo(Prolylprolyl)]: 0.978 ± 0.0071, 1.03 ± 0.065, 0.9595 ± 0.0078, 0.811 ± 0.15 and 1.01 ± 0.05.
Regarding `O=CN(O)CCCC(NC(=O)C(CO)NC(=O)C1COC(c2ccccc2O)=N1)C(=O)NCCC(=O)NC1CCCN(O)C1=O` (stereo not given) [Oxachelin hydrate], the cell viability with DLD1 [1] worked out at 1.09 ± 0.13; in the test on HCT116, 1.11 ± 0.12; in the test on SW480 [2], 1.02 ± 0.05. The “TCF/Wnt firefly luciferase reporter signal” value in the test on DLD1 [3] came to 1.2 ± 0.014; in the test on SW480 [4] it was 0.946 ± 0.16.
For the molecule `N[C@H]1C(O)O[C@H](CO)[C@@H](O)[C@@H]1O` (stereo not given in full), the cell viability in the test with DLD1 [1] came out at 0.973 ± 0.037; in the test with HCT116, 0.993 ± 0.024; with SW480 [2], 0.99 ± 0.013. The “TCF/Wnt firefly luciferase reporter signal” value in the test with DLD1 [3] amounted to 1.12; with SW480 [4] it was 1.06 ± 0.021.
The matching figures for `CC(CCc1ccccc1)NCC(O)c1ccc(O)c(C(N)=O)c1` (stereo not given): 1.01 ± 0.12, 1.08 ± 0.014, 0.943 ± 0.044, 0.935 ± 0.012 and 0.939 ± 0.046.
Turning to `O=C(O[C@@H]1Cc2c(O)cc(O)cc2O[C@@H]1c1cc(O)c(=O)c2c(O)c(O)cc([C@H]3Oc4cc(O)cc(O)c4C[C@H]3O)c2c1)c1cc(O)c(O)c(O)c1`, the cell viability with DLD1 [1] is 1.04 ± 0.069; with HCT116, 1.15 ± 0.028; in the test with SW480 [2], 1.01 ± 0.021. The “TCF/Wnt firefly luciferase reporter signal” value with DLD1 [3] was determined as 1.1 ± 0.057; in the test on SW480 [4], 1.04 ± 0.05.

These data come from the supplement of paper PMC6522484.
